In the library only some 3.4% were active in any assay of this set; here they are far more common.
Peg3 imprint – genomic imprint erasure induction. mouse ES Peg3-LacZ reporter, beta-gal luminescence, 40 h. 0.02% of 110,000 active. Potency, µM (doses to about 60.7 µM), for inactives: top-dose activity change, positive = activation, hits mostly activators
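Readout: BetaGlo luminescence (5 min, room temp) for LacZ from the normally silent maternal Peg3 allele in female Peg3LacZ-Neo ES cells. Cells 300/well, 40 h, 37C, 5% CO2. Data normalized per plate to negative controls.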
FLuc inh – inhibitors of firefly luciferase; purified firefly luciferase, luminescence, 8 min; 2.2% of 72,000 active; P08659; AID 411; Potency, µM (top dose mostly 57.1 µM), for the others: top-dose activity change, negative = inhibition, actives largely listed as inhibitors; note: % is set by controls: 0 for no effect and ±100 for the full control effect; nearly all actives have a fitted effect of over 40% in size
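Firefly luciferase (PKLight detection mix) with 10 uM ATP in pH 7.2 imidazole buffer (KCl, MgCl2, Tween 20, BSA). Compounds tested across a concentration series (qHTS). Luminescence read after 8 min at ambient temperature.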
p53ts 39C tox – kills p53ts cells at the nonpermissive temperature; H1299-p53A138V viability at 39C, ATP luminescence, 24 h; Potency, µM (top dose mostly 46.1 µM), without a hit: top-dose activity change, negative = cell killing, usual class: cytotoxic; 1.5% of 130,000 active; AID 902; note: % is set by controls: 0 for no effect and ±100 for the full control effect; nearly all actives have a fitted effect of over 55% in size
Tau fil binding – binders of human tau filaments | AID 596 | 2% of 71,000 active | recombinant tau filaments, thioflavin S fluorescence, 15 h; filaments grown with octadecylsulfate alongside compound | Potency, µM (series often up to 57.1 µM), for inactives: top-dose activity change, negative = inhibition | P10636;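 note: % is set by controls: 0 for no effect and ±100 for the full control effect; actives lower thioflavin S fluorescence by blocking filaments or displacing dye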
Target sequence (P10636 whole entry, looked up): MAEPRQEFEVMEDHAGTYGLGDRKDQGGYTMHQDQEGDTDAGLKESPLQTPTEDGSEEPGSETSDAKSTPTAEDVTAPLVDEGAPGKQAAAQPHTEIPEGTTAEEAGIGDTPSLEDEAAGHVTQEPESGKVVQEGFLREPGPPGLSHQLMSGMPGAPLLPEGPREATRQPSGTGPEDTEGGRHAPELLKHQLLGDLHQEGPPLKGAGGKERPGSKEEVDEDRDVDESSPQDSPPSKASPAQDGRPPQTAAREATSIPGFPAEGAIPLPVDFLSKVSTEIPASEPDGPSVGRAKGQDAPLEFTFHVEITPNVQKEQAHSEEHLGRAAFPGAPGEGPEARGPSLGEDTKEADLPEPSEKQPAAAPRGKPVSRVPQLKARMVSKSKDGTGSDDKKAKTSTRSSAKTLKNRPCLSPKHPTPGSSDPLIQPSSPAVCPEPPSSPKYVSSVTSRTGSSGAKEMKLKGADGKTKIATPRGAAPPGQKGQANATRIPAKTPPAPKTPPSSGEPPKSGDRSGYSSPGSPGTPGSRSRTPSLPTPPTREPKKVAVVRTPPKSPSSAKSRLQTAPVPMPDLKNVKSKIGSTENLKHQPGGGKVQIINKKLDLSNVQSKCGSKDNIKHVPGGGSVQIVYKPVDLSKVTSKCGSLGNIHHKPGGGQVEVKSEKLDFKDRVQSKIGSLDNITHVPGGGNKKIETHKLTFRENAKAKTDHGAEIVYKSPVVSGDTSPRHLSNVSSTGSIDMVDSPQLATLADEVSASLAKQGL
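Recombinant tau protein (human, 1 uM final) plus 30 uM ODS in HEPES pH 7.4 with NaCl, DTT and thioflavine S. Compound present from the start; fluorescence at 510 nm after 15 h, 37 C.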
p53ts 32C tox – cytotoxicity in p53ts cells at permissive temperature; 0.93% of 130,000 active; Potency, µM (titrated, usually from 46.1 µM), without a hit: at the top dose activity change, negative = cytotoxicity, hits mostly cytotoxic; H1299-p53A138V at 32C, ATP luminescence viability, 24 h;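 note: 0% = DMSO and -100% = full killing by reference compound; nearly all actives have a fitted effect of over 55% in size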
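ATP-content luminescence (ATPlite) read-out after 24 h compound exposure at 32C in H1299-p53A138V cells (600/well). Tested up to 46 uM. Normalized to DMSO (0%) and 100 uM tamoxifen (100% killing); Hill-fit AC50.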
Active calls of the source: *; ? = inconclusive; . = no result shown; ! = a repeat was not active; [ ] = dose if it differs, or a comment. Calls come from the whole dose curve; as a rule, active = well fitted curve in the direction sought with a large enough effect; inconclusive = small, poorly fitted or top-dose-only effect, or another doubt; inactive = no such curve, though single readings can be large; an effect the other way counts as inactive or inconclusive. Potency is the fitted concentration of half-maximal effect.

SMILES	Peg3 imprint	FLuc inh	p53ts 39C tox	Tau fil binding	p53ts 32C tox
CC1CCC2C(=O)N3C(CCC(C)[C@H]3c3ccccc3Br)C(=O)N2C1c1ccccc1Br (some centres not stated)	.	.	6%[9.22 µM]	.	3%[9.22 µM]
COc1ccc(S(=O)(=O)Nc2ccc3c(c2)OCO3)cc1OC	-15%	-4%	-6%	25µM*	-9%
CN1CCN(CCNC(=O)c2cnn(-c3cccc(Cl)c3)c2C2CCN(C(=O)OC(C)(C)C)CC2)CC1	29%[10.9 µM]	.	-4%	.	6%
COc1ccc(CNC(=O)c2nc(S(=O)(=O)Cc3ccccc3)ncc2Cl)cc1	-24%[10.9 µM]	.	5µM*	.	20µM*
O=C1c2ccccc2-c2cc([N+](=O)[O-])c([N+](=O)[O-])cc21	-40%[10.9 µM]	-4%[11.4 µM]	36%[9.22 µM]	4µM*	-21%[9.22 µM]
CCOc1ccc(C(=O)NCC(c2ccc3c(c2)OCO3)N2CCOCC2)cc1 (configuration not stated)	?	.	-30%	.	-3%
CCOc1ccccc1CNC(=O)c1oc2ccc3c(c2c1C)C(=O)CC(C)(C)O3	-17%[10.9 µM]	.	-20%	.	0%
CN(Cc1ccccc1)C(=O)c1cc2c(s1)-c1ccc(Cl)cc1SC2	-1%[10.9 µM]	.	?	.	-1%
COc1ccc(-n2cc(C(=O)OCc3ccc(F)c(F)c3)c3ccccc3c2=O)cc1	-7%[10.9 µM]	.	-3%	.	-5%
CC[C@@]1([N+](=O)[O-])C[C@H]2C=C[C@@H]1C2	1%[10.9 µM]	-1%[11.4 µM]	9%[9.22 µM]	-6%[11.4 µM]	8%[9.22 µM]
Cc1ccc2c(c1)c1c(c(=O)n(-c3cccc(Cl)c3)c(=O)n1CC(N)=O)n2C	-1%[10.9 µM]	.	11%	.	2%
CCc1cc(C(=O)Cc2nc3ccccc3[nH]2)c(O)cc1O	-16%	10µM*	-19%	-1%	-1%
CCCn1c(=N)c(C(=O)NCc2cccnc2)cc2c(=O)n3cccc(C)c3nc21	-13%[10.9 µM]	.	12%	.	4%
O=C1c2ccccc2C(=O)c2c1ccc(N1C(=O)c3ccccc3C1=O)c2-c1c(N2C(=O)c3ccccc3C2=O)ccc2c1C(=O)c1ccccc1C2=O	.	1%[11.4 µM]	.	?	.
CCN(c1cccc(C)c1)C(CNS(=O)(=O)c1ccccc1)c1ccccc1 (configuration not stated)	2%[10.9 µM]	.	13µM*	.	17%
Cc1ccc(C)c(NS(=O)(=O)c2ccc3oc(=O)c4ncn(C)c4c3c2)c1	8%[10.9 µM]	.	7.9µM*	.	?
CC(=O)Nc1ccc(Nc2nc(C)nc3c2oc2ccccc23)cc1	-10%	-2%	-3%	-7%	6%
COc1cc(OC)cc(C(=O)N2CCN(C(=O)COc3ccc4ccccc4c3)CC2)c1	-16%	10µM*	?	16%	?
COc1cc(OC)c(NC(=O)c2noc3c2CSc2ccccc2-3)cc1Cl	12%[10.9 µM]	.	0%	.	3%
COC(=O)c1cc(NC(=O)Cn2nc(C)n3cccc3c2=O)cc(C(=O)OC)c1	-18%[10.9 µM]	.	-1%	.	-4%
CCN(Cc1ccccc1)S(=O)(=O)c1ccc(C(=O)Nc2nnc(-c3ccccc3OC)o2)cc1	-15%	1%	13µM*	22%	-2%
CCCCN(CCCC)S(=O)(=O)c1ccc(C(=O)Nc2nnc(CSC)o2)cc1	-24%	3%	16µM*	-4%	-20%
Cc1ccccc1NC(=O)Cn1c(=O)n(CCCCCC(=O)NCc2ccccc2Cl)c(=O)c2sccc21	15%[10.9 µM]	.	-22%	.	-27%
CCN1C(=O)[C@@H]2[C@H](C1=O)[C@@H]1C[C@H]3C(=O)N(CC)C(=O)[C@H]3[C@@H]3C1=C(C(=O)N1C(=O)O/C(=N\CC4CC4)[C@]31C)[C@@H]2C	-2%	.	-8%	.	17%
COCC(=O)N1CCC[C@@]2(CCN(Cc3ccccc3)C2)C1	.	-1%[11.4 µM]	-2%	8%	-6%
SMILES	Peg3 imprint	FLuc inh	p53ts 39C tox	Tau fil binding	p53ts 32C tox
CCCn1c(C)cc(C(=O)CN2C(=O)c3ccccc3C2=O)c1C	-4%	16µM*	-24%	1%	-20%
COC(=O)c1ccc2nc(Nc3nc4ccc(F)cc4s3)sc2c1	.	.	-4%	.	-21%
C(=N\n1cnnc1)/c1cn(-c2cccs2)nc1-c1ccccc1	-9%	25µM*	-24%	81%	?
CCOC(=O)C1CCCN(c2ccc(NC(=O)c3snc4c(=O)[nH]cnc34)cc2)C1 (configuration not stated)	-13%	-10%	-6%	16µM*	8%
CCOC(=O)c1c(N)sc(C(=O)Nc2ccc3c(c2)OCO3)c1C	-91%	0.79µM*	2.5µM*	-18%	4µM*
Cc1cccc(C)c1NC(=O)c1cc2sccc2n1Cc1ccc(F)cc1	12%[10.9 µM]	.	13µM*	.	-17%
CC(C)c1nc2sc3c(N4CCCCC4)ncnc3c2c2c1CCCC2	-2%[10.9 µM]	.	11%	.	1%
O=C(O[C@@H]1Cc2c(O)cc(O)cc2OC1c1ccc(O)c(O)c1)c1cc(O)c(O)c(O)c1 (some centres not stated)	14%	.	12%	.	-8%
COc1c(Cl)cc(C(=O)Nc2cccc(-c3nc4ccccc4[nH]3)c2)cc1Cl	-10%[10.9 µM]	.	13µM*	.	?
Cc1cccc(Cn2c(=O)n(CCCC(=O)NCc3ccccc3Cl)c(=O)c3ccccc32)c1	-10%[10.9 µM]	.	?	.	-24%
O=c1c(-c2ccc(Cl)cc2)nc2cnc(N3CCOCC3)nc2n1CCc1ccccc1	-6%	1%[11.4 µM]	-1%	0%	2%
CN(C1CCCCC1)S(=O)(=O)c1ccc2c(c1)c(=O)c(C(=O)NCc1ccc(F)cc1)cn2C	-10%[10.9 µM]	.	-1%	.	0%
CCCC(=O)N1CCN(c2ccc(NC(=O)c3cc4ccccc4o3)cc2Cl)CC1	-26%	-10%	16µM*	33%	?
Cc1ccccc1-c1ccc2ncnc(NCc3cccs3)c2c1	-17%	1%[2.29 µM]	-12%	2%	16%
O=C(CSc1nnc(-c2ccc(Cl)cc2)o1)N1CCN(c2ccccc2)CC1	-7%	-1%	-8%	13µM*	-6%
O=C1Cc2c([nH]c3ccc(Br)cc23)-c2ccccc2N1	-24%	?	?	32µM*!	?
COc1ccc2c(c1)Cc1sc(NC(C)=O)nc1-2	-57%	13µM*	-27%	?	-26%
Cc1ccc(Nc2ncnc3c2nc2n3CCCC2)c(Br)c1	.	.	.	.	10µM*
Cc1cccc(-c2nc(Cn3c(SCc4cc(C)ccc4C)nc4ccncc43)c(C)o2)c1	-9%[10.9 µM]	.	?	.	-13%
O=C(Nc1ccc(N2CCN(C(=O)c3ccc(Cl)cc3)CC2)cc1)c1cccnc1	-2%	3%	5%	10µM*	4%
CCOC(=O)CC(=O)CSc1nc(-c2cccnc2)ccc1C#N	-2%	-7%	-7%	15%	-15%
CCOc1ccccc1O[C@@H](c1ccccc1)[C@@H]1CNCCO1	-19%	0%	-13%	32µM*	3%
Cc1ccccc1Nc1nn2c(=O)c3ccc(C(=O)NCC(C)c4ccccc4)cc3nc2s1 (configuration not stated)	-8%[10.9 µM]	.	-10%	.	2%
COc1ccc(C(=O)NC(=O)Nc2cc(C)ccn2)cc1	-96%	0.5µM*	1.3µM*	9%	1.3µM*

Screening results (PubChem)
